Holding throughout (conditions): mRNA level, 48 h; actives raise or lower the signal
Read-out in test [1]: Hypoxia-inducible factor 1-alpha (Homo sapiens) (UniProt Q16665)
Description: LTEA_HepaRG_HIF1A: Life Technologies and Expression Analysis (LTEA) Assay for Hypoxia-inducible factor 1 (HIF1A) Trancription factor using HepaRG (AID 2283503).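 Further: HIF1A transcript by TaqMan qRT-PCR normalized to ACTB GAPDH and POLR2A.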 In outline: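 HepaRG, 48 h exposure, 8-pt half-log series from 100 uM, 0.5% DMSO vehicle, duplicates. Readout: HIF1A transcript by qRT-PCR (Fluidigm array), housekeeping-normalised. Bidirectional curve fit vs DMSO baseline.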

Read-out in test [2]: 3-Hydroxy-3-Methylglutaryl-CoA Synthase 2 (HMGCS2), HMGCS2 (gene 3158)
Description: LTEA_HepaRG_HMGCS2: Life Technologies and Expression Analysis (LTEA) Assay for 3-Hydroxy-3-Methylglutaryl-CoA Synthase 2 (HMGCS2) using HepaRG (AID 2283504). Summed up:
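qRT-PCR read-out of HMGCS2 transcript, normalised to three housekeeping genes, in HepaRG cells after 48 h chemical exposure. Eight-point curves from 100 uM, half-log dilutions, 0.5% DMSO vehicle; gain or loss fitted relative to DMSO baseline.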

Read-out in a further test: HGF (gene 3082)
Description: LTEA_HepaRG_HGF: Life Technologies and Expression Analysis (LTEA) Assay for Hepatocyte Growth Facto (HGF) using HepaRG (AID 2283505). Summed up: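 HepaRG, 48 h dosing, 8-pt half-log series from 100 uM in 0.5% DMSO, duplicates. Readout: TaqMan qRT-PCR of HGF mRNA, housekeeping-normalized; bidirectional curve fit vs DMSO baseline.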

Read-out in test [3]: Insulin Like Growth Factor 1 (IGF1), IGF1 (gene 3479)
The test can be described thus: LTEA_HepaRG_IGF1: Life Technologies and Expression Analysis (LTEA) Assay for Insulin Like Growth Factor 1 (IGF1) using HepaRG (AID 2283506). Summed up: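 Using human HepaRG liver cells, IGF1 transcript induction or suppression is measured 48 h after dosing across eight concentrations capped at 100 uM. Values derive from bidirectional concentration-response fitting with DMSO as baseline.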

Read-out in test [4]: Intercellular Adhesion Molecule 1 (ICAM1), ICAM1 (gene 3383)
Description: LTEA_HepaRG_ICAM1: Life Technologies and Expression Analysis (LTEA) Assay for Intercellular Adhesion Molecule 1 (ICAM1) using HepaRG (AID 2283507). In outline:
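HepaRG, 48 h exposure, 8-pt half-log series from 100 uM, 0.5% DMSO vehicle, duplicates. Readout: TaqMan qRT-PCR mRNA, housekeeping-normalized (ACTB/GAPDH/POLR2A). Bidirectional curve fit vs DMSO baseline.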

Read-out in test [5]: Interleukin 6 (IL6), IL6 (gene 3569)
The test can be described thus: LTEA_HepaRG_IL6: Life Technologies and Expression Analysis (LTEA) Assay for Interleukin 6 (IL6) using HepaRG (AID 2283509). In outline:
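HepaRG cells exposed in duplicate for 48 h to eight half-log concentrations, top 100 uM, in 0.5% DMSO serum-free induction medium. mRNA measured by qRT-PCR, normalized to ACTB, GAPDH and POLR2A. Bidirectional fit versus DMSO.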

Read-out in test [6]: Interleukin 6 Receptor (IL6R), IL6R (gene 3570)
The test can be described thus: LTEA_HepaRG_IL6R: Life Technologies and Expression Analysis (LTEA) Assay for Interleukin 6 Receptor (IL6R) using HepaRG (AID 2283510).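 On AC50: differentiated human HepaRG liver cells in serum-free induction medium.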 In outline:
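Concentration-response in human liver HepaRG cells: eight concentrations from 100 uM downward by half-logs, 48 h exposure, 0.5% DMSO vehicle. IL6R mRNA change measured by qRT-PCR and fitted in both directions relative to vehicle.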

Read-out in test [7]: Potassium channel subfamily K member 1 (KCNK1), KCNK1 (gene 3775)
Description: LTEA_HepaRG_KCNK1: Life Technologies and Expression Analysis (LTEA) Assay for Potassium channel subfamily K member 1 (KCNK1) using HepaRG (AID 2283511). In outline:
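Differentiated HepaRG cells, 48 h exposure in serum-free induction medium with 0.5% DMSO; 8 concentrations, half-log from 100 uM, duplicate. KCNK1 mRNA by qRT-PCR, normalized to ACTB, GAPDH, POLR2A; bidirectional fit vs DMSO.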

Read-out in test [8]: Keratin 19 (KRT19), KRT19 (gene 3880)
The test can be described thus: LTEA_HepaRG_KRT19: Life Technologies and Expression Analysis (LTEA) Assay for Keratin 19 (KRT19) using HepaRG (AID 2283512). In outline:
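HepaRG, 48 h chemical exposure, 8-pt half-log CRC from 100 uM, 0.5% DMSO vehicle, duplicates. Readout: TaqMan qRT-PCR of KRT19 mRNA, housekeeping-normalized (ACTB/GAPDH/POLR2A). Bidirectional fit vs DMSO baseline.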

SMILES strings stand for the structures. Activity calls are given as the source filed them. How the source made its calls: active means hit-call score of the fitted dose curve at least 0.9, where 1 is the maximum; inactive means score below 0.9.

The AC50 is the midpoint of the concentration-response curve, whichever way the signal moves.

Hypoxia-inducible factor 1-alpha (Homo sapiens), sequence (Q16665 whole entry, looked up): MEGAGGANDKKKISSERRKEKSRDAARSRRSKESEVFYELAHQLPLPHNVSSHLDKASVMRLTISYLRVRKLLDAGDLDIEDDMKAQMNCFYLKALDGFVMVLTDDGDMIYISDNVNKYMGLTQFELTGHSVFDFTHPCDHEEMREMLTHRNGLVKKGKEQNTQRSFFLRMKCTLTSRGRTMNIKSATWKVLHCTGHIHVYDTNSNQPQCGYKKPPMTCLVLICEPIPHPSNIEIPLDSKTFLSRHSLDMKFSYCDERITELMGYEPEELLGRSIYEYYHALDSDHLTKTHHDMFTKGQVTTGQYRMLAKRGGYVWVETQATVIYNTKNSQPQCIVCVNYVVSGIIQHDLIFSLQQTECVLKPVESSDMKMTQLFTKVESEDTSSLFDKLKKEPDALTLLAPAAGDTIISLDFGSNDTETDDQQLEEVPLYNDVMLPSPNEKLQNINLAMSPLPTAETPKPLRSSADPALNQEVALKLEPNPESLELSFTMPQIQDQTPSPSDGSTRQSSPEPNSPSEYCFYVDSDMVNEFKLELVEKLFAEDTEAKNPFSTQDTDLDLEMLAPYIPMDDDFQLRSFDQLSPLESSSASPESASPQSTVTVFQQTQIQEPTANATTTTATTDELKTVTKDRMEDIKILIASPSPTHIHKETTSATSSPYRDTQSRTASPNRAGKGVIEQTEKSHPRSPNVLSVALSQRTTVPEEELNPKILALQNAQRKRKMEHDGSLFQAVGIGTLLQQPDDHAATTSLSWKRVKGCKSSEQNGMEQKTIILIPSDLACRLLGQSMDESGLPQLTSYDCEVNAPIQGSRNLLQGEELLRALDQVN

As to `CC(O)CCO` (stereo unspecified), the result (in test [1]; in test [2]; with HGF (gene 3082); in test [3]; in test [4]; in [5]) was inactive. The outcome in test [6], in test [7] and in test [8] was inactive.
On to `C[N+](C)(C)CC1CO1` (stereo unspecified), for which the call (in [1]; in test [2]; in the test with HGF (gene 3082); in [3]; in test [4]; in [5]) was inactive. Further, the compound was classed as inactive in test [6], in [7] and in [8].
Regarding `CC(C)N(Cc1ccccc1)C(=O)C(C)(C)C`, the result (in [1]; in test [2]; with HGF (gene 3082); in test [4]; in test [5]; in test [6]) was inactive. In addition, the compound was called inactive in [7] and in [8]. Besides, the AC50 in [3] was 25.6 µM (active).
Regarding `COC(=O)Nc1nc2ccccc2[nH]1`, the result (in [1]; in [2]; in the test with HGF (gene 3082); in test [3]; in [4]; in [5]) was inactive. The compound was called inactive in test [6] and in test [7]. In test [8], the AC50 is 7.44 µM (active).
With `c1ccc(NNc2ccccc2)cc1`, the compound was called inactive (in [1]; in [2]; in the test with HGF (gene 3082); in [3]; in test [4]; in [5]). The compound was called inactive in test [6], in [7] and in [8].
For the compound `CCOc1cccc(C2(N3CCN(c4ccccc4)CC3)CCC(C)CC2)c1` (stereo unspecified), the compound was called inactive (in [1]; in test [2]; in the test with HGF (gene 3082); in [3]; in [4]; in test [5]). Moreover, the result in [6], in [7] and in test [8] was inactive.
As for `Cc1cc(N=Nc2ccccc2C)ccc1N`, the AC50 in test [1] was 7.09 µM (active); in [2], 12.8 µM (active); in [3], 4.25 µM (active); in test [6] it was 2.45 µM (active); in test [8], 17.2 µM (active). Also, the result (with HGF (gene 3082); in test [4]; in test [5]; in [7]) was inactive.
In the case of `Nc1ccc(Cc2ccc(N)cc2)cc1`, the call (in test [1]; in test [2]; in the test with HGF (gene 3082); in test [3]; in [4]; in test [5]) was inactive. The outcome in [6], in test [7] and in test [8] was inactive.
On to `O=C(N[C@H](c1ccccc1)[C@@H]1CN2CCC1CC2)c1c(Cl)ccc(C(F)(F)F)c1Cl`, for which the compound was called inactive (in test [1]; with HGF (gene 3082); in [6]). The AC50 is 72.8 µM (active) in test [2]; 46.2 µM (active) in test [3]; 66.6 µM (active) in test [4]; 74.8 µM (active) in test [5]; 59.7 µM (active) in [7]; 12 µM (active) in test [8].
Regarding `C[C@]12C=CC3=C4CCC(=O)C=C4CC[C@H]3[C@@H]1CC[C@@H]2O`, the compound was classed as inactive (in [1]; in test [2]; in the test with HGF (gene 3082); in test [4]; in test [6]; in [7]). The result in test [8] was inactive. Besides, the AC50 in test [3] is 55.6 µM (active); in [5] it was 9.92 µM (active).
For the compound `Cc1ccc([N+](=O)[O-])cc1`, the outcome (in [1]; in test [2]; with HGF (gene 3082); in [4]; in [5]; in [6]) was inactive. Also, the compound was called inactive in test [7] and in test [8]. Moreover, in test [3], the AC50 was 17.8 µM (active).
`O=[N+]([O-])C(Br)(CO)CO`: the result (in [1]; in test [2]; with HGF (gene 3082); in test [3]; in [4]; in test [5]) was inactive. Further, the call in [6], in test [7] and in test [8] was inactive.
As to `CN(C)C(=O)Nc1ccc(Cl)cc1`, the outcome (in test [1]; in test [2]; in the test with HGF (gene 3082); in test [3]; in test [4]; in test [5]) was inactive. Moreover, the outcome in test [6], in [7] and in test [8] was inactive.
In the case of `C=CCc1ccc2c(c1)OCO2`, the compound was called inactive (in [1]; in [2]; with HGF (gene 3082); in test [3]; in test [4]; in test [5]). In addition, the outcome in test [6], in [7] and in test [8] was inactive.

(Values after PubChem BioAssay (EPA / NIEHS).)
